B1: design_598_15ab41e9-cad4-4381-8935-81f74b313fe8_1541_dldesign_0_cycle1_af2pred (protein)
chain: AEQEKKDEEYKEKAKKGEELAKKAKERAEKNKDDKGVLGSQAELAEHIAKALKKAAEEASEEVKPELKAAAEKAKKVAKYAEELA
B2: design_598_15ab41e9-cad4-4381-8935-81f74b313fe8_1648_dldesign_0_cycle1_af2pred (protein)
chain: KKEEAKKELLEKVKKLEEEGEKLLEEKTPKEARAKALEKGKEIMKEAEKAIKDPETKEAGKEAKKKAAEAMAKLYEKAAEKEAKE
B3: design_598_15ab41e9-cad4-4381-8935-81f74b313fe8_1154_dldesign_0_cycle1_af2pred (protein)
chain: EKAKKAAEYSSEAAKHAIKAAKLLKEAGAPQEVLNLLQEAIVNMDKAAEYYAAAMEAAKKNPELGPEIQAELKKAEEHTKKANELL
B4: design_598_15ab41e9-cad4-4381-8935-81f74b313fe8_1360_dldesign_0_cycle1_af2pred (protein)
chain: DPAQAAFTAKAKERAEQLKALAKEFPEEAEKLTKLAEEGLKLAAGDAETQKKAAEKLQEAYELAAEARAKKA
B5: design_598_15ab41e9-cad4-4381-8935-81f74b313fe8_2343_dldesign_0_cycle1_af2pred (protein)
chain: ASEELWKKAQEIATKAVAAAQARYAAEGKYEELDKDIDKIYELAVEAAKEGEEGLKKLEEMRKEAEEAAKKALEAA
B6: design_598_15ab41e9-cad4-4381-8935-81f74b313fe8_1370_dldesign_0_cycle1_af2pred (protein)
chain: AEFAVKILETLAERVPPEYAVVAREAAEIVKEKGAEGAREAARLVREAAERNPELPEEHRKAMLNAARVLEILAEAE
B7: design_598_15ab41e9-cad4-4381-8935-81f74b313fe8_231_dldesign_0_cycle1_af2pred (protein)
chain: AEAELARAREVAKRVAEKLREAAKEAEKIDPEVAEKGRKVAEAAEAATAGTVEEIAAATQEARQALAEAEFLVKK
B8: design_598_15ab41e9-cad4-4381-8935-81f74b313fe8_2059_dldesign_0_cycle1_af2pred (protein)
chain: GEKEELKEKAKKLKELAKKAVEKAKKAAEENPEAKPLAEKAKELAEEAIKLAEEGTKESLEKAAKILQELREVTAEAEFIARKG
B9: design_598_15ab41e9-cad4-4381-8935-81f74b313fe8_1756_dldesign_0_cycle1_af2pred (protein)
chain: GFKEEAEKKMEKVLEEAKKASVKEAATIVREAYAELKGIGHLLEKKGKKEEGKFAEEVAKKVLEEGKKIVEEKAAA
B10: design_598_15ab41e9-cad4-4381-8935-81f74b313fe8_1412_dldesign_0_cycle1_af2pred (protein)
chain: DSPAMQLNEALTDAKYAADKIKEVDPSLAPEAQALYDKVKALLEKARKGDAATVAAAAKEAKALAEQAEKLLKQAKERAKKA
B11: design_598_15ab41e9-cad4-4381-8935-81f74b313fe8_801_dldesign_0_cycle1_af2pred (protein)
chain: AEKEKKIEELEAKAKEYEAKGKAAEAAGDYKTAAEYYEKAADAYLEMAKVDPEKAEEYIKKAQELYRKSIQYEAKASAA
B12: design_598_15ab41e9-cad4-4381-8935-81f74b313fe8_1476_dldesign_0_cycle1_af2pred (protein)
chain: SEEKKKEEEKKVKEAEKLAKKAKEAAKKGDVKTAKEYYEKAKKIAKEVKKEGSKELATKAANAAQEAYQAYREAEAKA
B13: design_598_15ab41e9-cad4-4381-8935-81f74b313fe8_1263_dldesign_0_cycle1_af2pred (protein)
chain: GMEEIEKRNEEVKKKAEELKKQVEKAEKLAEKGDPEGKKLAEETKKKAIELAKSNPEAEPEVKTEITEIAVEAQGIEHLMKIK
B14: design_599_7ce25d4d-e004-4b84-a16f-baf856d943ab_80_dldesign_0_cycle1_af2pred (protein)
chain: SKAAEKAEAQKAKEEATKAAEEAAKEAKKAGLEDLAKYLENAKKTADAKAQASSDPAEAKKYYEKYKATATRLLEDLKKAE
B15: design_598_15ab41e9-cad4-4381-8935-81f74b313fe8_1668_dldesign_0_cycle1_af2pred (protein)
chain: KEKVKKELEESKKELEKTLEKIKELVSSLPEEEREALAKGLVDPKTALEAAKKIAEAVGKEGANAAQEAISERRAIEQYEKILE
B16: design_598_15ab41e9-cad4-4381-8935-81f74b313fe8_1188_dldesign_0_cycle1_af2pred (protein)
chain: KEEEEKKKEEEWKKKADAEAAIEQGKNALEAAKKDPSKAKEAAKVAKKLAKRAPEAKEELEKIAKEAEAIGKA
B17: design_598_15ab41e9-cad4-4381-8935-81f74b313fe8_1538_dldesign_0_cycle1_af2pred (protein)
chain: KEEAKKKVEEARKLVEEAKKLIEKGEYEKGLKLAEEAAELAHKTSVKYGAGEAEKVYKEASKVISLAWAKLAEAKK
B18: design_598_15ab41e9-cad4-4381-8935-81f74b313fe8_1784_dldesign_0_cycle1_af2pred (protein)
chain: ADEEGKKLVKEKLEEAKKALEKAKAGDKKEALDAASTATRNAHKIEAFAKAVPVSEEVVKLAKEAVKELEKYEEKAAKLLAK
B19: design_599_7ce25d4d-e004-4b84-a16f-baf856d943ab_135_dldesign_0_cycle1_af2pred (protein)
chain: MEEEEGEKKVEEAKKKLSAALYEYADMSVNEETLKEGRKKVEEAVKEALELGKKSTPETAEKLKKAAEKALKVAERIEEAS
B20: design_598_15ab41e9-cad4-4381-8935-81f74b313fe8_2338_dldesign_0_cycle1_af2pred (protein)
chain: AEEKAKELYAKGEKLYKEGLKADKETGKEYFTKAAEYFKAAAEEFKKAGNVVGAGYAESKAERAKEAAELL
B21: design_598_15ab41e9-cad4-4381-8935-81f74b313fe8_1691_dldesign_0_cycle1_af2pred (protein)
chain: DKEAEAKKIEAAAKKNAEAALADAEKAKEYAKAGDKSKAKQYSESAKIYLELAGTAAKKGAGYPTAPEIKKLYEDTKAKVEEILKEA
B22: design_598_15ab41e9-cad4-4381-8935-81f74b313fe8_2408_dldesign_0_cycle1_af2pred (protein)
chain: ELELLKERAELYERAAKAAEAGKLGAGIRLAAIAEDLIDLELGKKKEKELKASSREEALKILKKEAEKYKAKAKELA
B23: design_598_15ab41e9-cad4-4381-8935-81f74b313fe8_790_dldesign_0_cycle1_af2pred (protein)
chain: MEKEAEKFAEEGKKKVEELKKKLEENKDNAEKNEELAKKARELAKEFEEEGKKAPEEMRKKLAEIAQEAREVAAEAKGLAIIAKEK
B24: design_598_15ab41e9-cad4-4381-8935-81f74b313fe8_2298_dldesign_0_cycle1_af2pred (protein)
chain: SKKAEQTLFRAEALGEAVTEAAEQLDPALGARVRERAKELIERAKKDGTLEAAEKALEEMRRLAEEVRAAIEAA
B25: design_598_15ab41e9-cad4-4381-8935-81f74b313fe8_2180_dldesign_0_cycle1_af2pred (protein)
chain: AEAAEKAAAKAVINEAYDLLGSSTAEEALKYAEEKAKEAKAAGKKIVADAAEKTAKVLKRIAEDEKEAKK
B26: design_598_15ab41e9-cad4-4381-8935-81f74b313fe8_2011_dldesign_0_cycle1_af2pred (protein)
chain: KLEEYKKKIKEKAKEMGKSLDPEERKKLLEEIKKLAKEASKELGEKEEIEKFAAEEAHEGLEQASENRFKS
B27: design_598_15ab41e9-cad4-4381-8935-81f74b313fe8_1446_dldesign_0_cycle1_af2pred (protein)
chain: IDSKKASELIREAVRNAQKAGEIAKSLPNGEEIKKRVAEALLLAIDPETAEEGIKLLEELAKEAEELNPEAGKHIKEAAEHLKKFAEL
B28: design_598_15ab41e9-cad4-4381-8935-81f74b313fe8_2441_dldesign_0_cycle1_af2pred (protein)
chain: AKEKAEELAKKAREGIERAERRVEEGKKKSKKDAAIYSYSAAELLDSVAAGIVKELLKEDPELGKKVAEEVEKAREEALKEAEKYES
B29: design_598_15ab41e9-cad4-4381-8935-81f74b313fe8_1361_dldesign_0_cycle1_af2pred (protein)
chain: DETKKALAEMSELRHQLDAEAKWYEKHAKESEKYKEAAKEAKEGADYAKKALKKAKEGTPEEALKAAKEALEELKKKEEKVEKLFKEA
B30: design_598_15ab41e9-cad4-4381-8935-81f74b313fe8_1042_dldesign_0_cycle1_af2pred (protein)
chain: NLEELIKKAIKAAEKGDAKGAVTYVMDAGAEAGDMKLAVEVGRKIQELLATDPAAGKAASAALIKEAGKKFL
B31: design_598_15ab41e9-cad4-4381-8935-81f74b313fe8_1677_dldesign_0_cycle1_af2pred (protein)
chain: DVAALIAKAAALVDDPSKAAEALKYLVAAREKALSEGDAAALKQIAAVAAEGAKKAPPEYAKGFKLLANTAKSIAEDLEK
B32: design_598_15ab41e9-cad4-4381-8935-81f74b313fe8_1727_dldesign_0_cycle1_af2pred (protein)
chain: SAAQLAASAKGRLLAVADYARAKGISEEAAELAEKAAEADVATAAELAEKAAKLLEEAGDEKLAERARKAAEKLKKAAKE
B33: design_598_15ab41e9-cad4-4381-8935-81f74b313fe8_273_dldesign_0_cycle1_af2pred (protein)
chain: SMAKKIEEGKKLAEELREAVRTAQAIGARLDALVAADPSVAPLATEIRAKASEAIFKIADGKEEEGKALMEEATALAAAAEAAAAAAA
B34: design_598_15ab41e9-cad4-4381-8935-81f74b313fe8_1419_dldesign_0_cycle1_af2pred (protein)
chain: DIAKVTQQAQEELTEYAFKVPELKEEFDAARKESVKLGKEGASTSPEAAEKASKEIKKITEEMKKKAEEAL
B35: design_598_15ab41e9-cad4-4381-8935-81f74b313fe8_1028_dldesign_0_cycle1_af2pred (protein)
chain: SDEKLAAEASQVGLELKAEVKAGNANPEIKEKLSKEALEKAEKAVKEFEKKSPAAGKVAKEMLKKIKEAAKE
B36: design_598_15ab41e9-cad4-4381-8935-81f74b313fe8_887_dldesign_0_cycle1_af2pred (protein)
chain: GEEKSRAAAEALRAATRAVRAAAATAAAADPATAAAVRAAWAAAVKADDLADAEAALRAAAAAATDPATRALLNAAADAYATIAAIA
B37: design_598_15ab41e9-cad4-4381-8935-81f74b313fe8_1969_dldesign_0_cycle1_af2pred (protein)
chain: AAAAAKKAQAKKLVGLGLFYYLDYLAGGPESSKEKGDAYYAAAAALDPATAAEAKAKADKIAARFKKDVEEAKK
B38: design_598_15ab41e9-cad4-4381-8935-81f74b313fe8_686_dldesign_0_cycle1_af2pred (protein)
chain: SPTEMQEALTDADGYAVLAKNAGIEEVAKKAKEAAKKIKELIKQARADPSKAPELAKKAKELAKEAEKEFEKAKKEFE

The binders below were run against VTCN1, Q7Z7D3.
Sequence of VTCN1, Q7Z7D3 (Q7Z7D3 whole entry): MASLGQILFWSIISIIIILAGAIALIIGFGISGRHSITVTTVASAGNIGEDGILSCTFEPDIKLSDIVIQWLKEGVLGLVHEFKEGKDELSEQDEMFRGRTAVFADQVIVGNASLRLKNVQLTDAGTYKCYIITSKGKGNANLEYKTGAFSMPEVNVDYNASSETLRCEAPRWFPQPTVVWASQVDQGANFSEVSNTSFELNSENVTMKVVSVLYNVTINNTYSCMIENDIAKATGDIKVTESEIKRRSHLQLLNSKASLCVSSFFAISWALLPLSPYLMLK

Binding in a display sort, inactive:
B1 not found, B2 not found, B3 not found, B4 not found, B5 not found, B6 not found, B7 not found, B8 not found, B9 not found, B10 not found, B11 not found, B12 not found, B13 not found, B14 not found, B15 not found, B16 not found, B17 not found, B18 not found, B19 not found, B20 not found, B21 not found, B22 not found, B23 not found, B24 not found, B25 not found, B26 not found, B27 not found, B28 not found, B29 not found, B30 not found, B31 not found, B32 not found, B33 not found, B34 not found, B35 not found, B36 not found, B37 not found, B38 not found

Source: publication PMC13494018
